Results from PubChem BioAssay.

Columns and labels:
[1] = target: Tumor necrosis factor receptor superfamily member 10B (Homo sapiens) (UniProt O14763); assay: viability loss of caspase-8 NB7 cells with TRAIL – with/without TRAIL, luminescence panel, confirmation (AID 651596); settings: NB7 neuroblastoma + caspase-8, TRAIL sensitization, NB7 Caspase-8, with TRAIL, mean of runs, at 10 µM, stronger effect = higher value
[2] = as above; settings: NB7 neuroblastoma + caspase-8, without TRAIL, NB7 Caspase-8, without TRAIL, mean of runs, at 10 µM
[3] = target: Tumor necrosis factor receptor superfamily member 10B (Homo sapiens) (UniProt O14763); assay: compound enhancement of TRAIL-induced cell killing – NB7 cells plus caspase-8, luminescence, panel, dose response (AID 652002); settings: NB7 neuroblastoma +caspase-8, TRAIL sensitization, luminescence viability, NB7+Caspase-8, with TRAIL, run 1; at 12.5 µM (top of the series)
[4] = target: Tumor necrosis factor receptor superfamily member 10B (Homo sapiens) (UniProt O14763); assay: as above; settings: NB7 neuroblastoma +caspase-8, TRAIL sensitization, luminescence viability, NB7+Caspase-8, with TRAIL, run 2; at 12.5 µM (top of the series)
[5] = as above; settings: NB7 neuroblastoma +caspase-8, no TRAIL, compound-alone cytotoxicity counter-screen, luminescence viability, NB7+Caspase-8, run 1; at 12.5 µM (top of the series) unless noted
[6] = as above; settings: NB7 neuroblastoma +caspase-8, no TRAIL, compound-alone cytotoxicity counter-screen, luminescence viability, NB7+Caspase-8, run 2; at 12.5 µM (top of the series) unless noted

Sequence of Tumor necrosis factor receptor superfamily member 10B (Homo sapiens) (O14763 whole entry, looked up): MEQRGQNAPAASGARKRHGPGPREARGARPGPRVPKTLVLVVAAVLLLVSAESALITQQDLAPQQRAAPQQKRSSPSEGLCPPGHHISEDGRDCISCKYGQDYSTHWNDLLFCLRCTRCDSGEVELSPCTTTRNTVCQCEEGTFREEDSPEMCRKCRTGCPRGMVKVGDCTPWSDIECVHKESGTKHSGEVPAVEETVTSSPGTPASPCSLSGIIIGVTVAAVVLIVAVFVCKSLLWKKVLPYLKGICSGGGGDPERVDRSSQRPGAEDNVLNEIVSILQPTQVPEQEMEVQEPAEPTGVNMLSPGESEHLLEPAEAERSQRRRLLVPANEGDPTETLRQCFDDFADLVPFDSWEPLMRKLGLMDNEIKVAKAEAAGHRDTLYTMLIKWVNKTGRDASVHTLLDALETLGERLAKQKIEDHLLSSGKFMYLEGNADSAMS

## Brc1ccc(-c2cn3ccccc3n2)cc1
[1]
  activity: 50.8%
[2]
  activity: 62.2%

## CCc1ccc(NC(=O)c2nc(S(=O)(=O)Cc3ccccc3)ncc2Cl)cc1
[1]
  activity: 51.2%
[2]
  activity: 86.6%

## O=C(CCl)Nc1c(C(=O)Nc2ccc3c(c2)OCCO3)oc2ccccc12
[1]
  activity: 93.3%
[2]
  activity: 90.3%

## O=C(Nc1ccccn1)c1ccc2c(c1)OCCO2
[1]
  activity: 49.8%
[2]
  activity: 47.5%

## O=C(COc1ccc(/C=N/NC(=O)c2cc3ccccc3o2)cc1Br)Nc1ccccc1
[1]
  activity: 93%
[2]
  activity: 96.8%

## O=C(NOCc1ccccc1)c1ccc(Cl)cc1
[1]
  activity: 45.1%
[2]
  activity: 43.2%

## CCC(=O)Nc1cccc(-c2ccc(N3CCCCC3)nn2)c1
[1]
  activity: 85.5%
[2]
  activity: 84.5%

## C#Cc1cc(N2CCN(C(=O)c3ccoc3)CC2)n2nc(-c3cccc(Cl)c3)cc2n1
[1]
  activity: 98.4%
[2]
  activity: 97.3%

## CCOC(=O)c1nn(-c2ccc3c(c2)OCCO3)cc1O
[1]
  activity: 60%
[2]
  activity: 57%

## Cc1csc(NC(=S)NC(=O)c2ccccc2)n1
[1]
  activity: 67.7%
[2]
  activity: 53.1%

## CS(=O)(=O)c1nc(-c2ccc(Br)cc2)cc(-c2ccccc2)c1C#N
[1]
  activity: 94%
[2]
  activity: 98.9%

## COc1ccc(C2C(C(=O)N3CCC(C)CC3)c3ccccc3C(=O)N2C)cc1 (centres undefined)
[1]
  activity: 67.2%
[2]
  activity: 68.5%

## Nc1nc(=S)c2ncn(C3OC(CO)C(O)C3O)c2[nH]1 (centres undefined)
[1]
  activity: 9.65%
[2]
  activity: 6.78%

## Cc1csc(NC(=O)c2cc3c(s2)CCC3)n1
[1]
  activity: 81.8%
[2]
  activity: 86.3%

## CCOc1cc(/C=N\NC(=O)c2ccc(NC(=O)C(C)(C)C)cc2)ccc1OC(=O)c1cccc(C)c1
[1]
  activity: 73.5%
[2]
  activity: 47.2%

## CCOc1ccc(N=Cc2c(C)[nH]n(-c3nc4ccccc4[nH]3)c2=O)cc1
[1]
  activity: 87.4%
[2]
  activity: 86.2%

## Cc1ccc(/C(N)=N/OC(=O)c2ccc(Cl)cc2Cl)cc1
[1]
  activity: 97%
[2]
  activity: 96.7%

## Cc1ccc(C(=O)N/N=C\c2cccc(OC(=O)c3cccc(F)c3)c2)cn1
[1]
  activity: 37.2%
[2]
  activity: 36.8%

## CN(C)c1ccc(Sc2ccc3nc(N)nc(N)c3c2)cc1
[1]
  activity: 62.9%
[2]
  activity: 73%

## O=C(N/N=C/c1ccc[nH]1)c1ccc(COc2cccc3cccnc23)cc1
[1]
  activity: 71.5%
[2]
  activity: 90.3%

## CCn1cc(-c2cc(C(=O)O)c3ccccc3n2)cn1
[1]
  activity: 65%
[2]
  activity: 58.2%

## Nc1nccc(-c2cc(-c3ccc(Cl)cc3Cl)no2)n1
[1]
  activity: 62.4%
[2]
  activity: 56.9%

## C#Cc1ccc([C@@H]2C=C(C(=O)Nc3ccccc3)O[C@H](OCC)[C@H]2CCCO)cc1
[1]
  activity: 90.8%
[2]
  activity: 91.5%

## Brc1ccc(-c2cn3ccccc3n2)s1
[1]
  activity: 52.6%
[2]
  activity: 38.7%

## CCCCCCCCCCCCCCC[C@@H](O)[C@@H](N)CO
[1]
  activity: 84.5%
[2]
  activity: 79.7%

## CN1CCN(C(=O)C2=NOC3(C2)C(=O)Nc2ccccc23)CC1 (centres undefined)
[1]
  activity: -0.15%
[2]
  activity: 70.2%

## CNC(=O)c1cc(Oc2ccc(NC(=O)Nc3ccc(Cl)c(C(F)(F)F)c3)cc2)ccn1
[1]
  activity: 88.9%
[2]
  activity: 63.2%

## Cc1ccc(NC(=O)N2CCc3ccccc32)cc1C
[1]
  activity: 71.9%
[2]
  activity: 66.1%

## N/C(CCS(=O)(=O)c1ccc(Cl)cc1)=N\OC(=O)c1ccc(Cl)cc1
[1]
  activity: 98.2%
[2]
  activity: 93.3%

## COc1cccc(C(=O)/C=C2\Sc3ccccc3N2C)c1
[1]
  activity: 56.7%
[2]
  activity: 29.4%

## O=C(N/N=C/c1ccc(Br)s1)c1ccccn1
[1]
  activity: 44.5%
[2]
  activity: 46.6%

## COc1ccccc1-c1cc(C(=O)NC2CCN(C)CC2)c2ccc(Cl)c(C)c2n1
[1]
  activity: 89.2%
[2]
  activity: 86%

## Cc1cc(-c2ccc(F)cc2)n2ncc(-c3ccccc3)c2n1
[1]
  activity: 76.6%
[2]
  activity: 84.3%

## COc1cc(C2CC(c3cccs3)=NN2C(=O)CCl)ccc1OC(F)F (centres undefined)
[1]
  activity: 99.5%
[2]
  activity: 99.5%

## Cc1cc(C)n2nc(C(=O)Nc3ccc4c(c3)OCCO4)nc2n1
[1]
  activity: 45%
[2]
  activity: 47.2%

## C/C(=N\Nc1nc2ccccc2s1)c1cccs1
[1]
  activity: 52.8%
[2]
  activity: 30.2%

## CN=c1scc(C)n1/N=C/c1ccc2c(c1)OCO2
[1]
  activity: 56.7%
[2]
  activity: 42.2%

## Cc1cccc(NC(=S)NNC(=O)c2ccc3c(c2)OCO3)c1
[1]
  activity: 39.1%
[2]
  activity: 49.8%

## O=C(/C=C/C(Cl)(Cl)Cl)Nc1ccc(Cl)cc1
[1]
  activity: 98.8%
[2]
  activity: 98.9%

## CCN1CCN(Cc2ccc(NC(=O)c3cc(NC(=O)c4cc5cccc(OC)c5o4)cc(OC)c3)cc2C(F)(F)F)CC1
[1]
  activity: 59.2%
[2]
  activity: 79.5%

## O=C(NCCc1ccccc1)C(c1cccs1)N(C(=O)CCl)c1ccc(Cl)cc1 (centres undefined)
[1]
  activity: 99.5%
[2]
  activity: 99.5%

## CC(C)N(CC(=O)Nc1ccc(Cl)cc1C(F)(F)F)C(=O)CCl
[1]
  activity: 99.4%
[2]
  activity: 96.2%

## Cc1cccc(-n2ncc3c(NC(C)C)ncnc32)c1
[1]
  activity: 63.2%
[2]
  activity: 64.7%

## COC(=O)c1sc(NC(=S)NC(=O)c2cccc(C)c2)nc1C
[1]
  activity: 46.2%
[2]
  activity: 33.2%

## CC(C)c1ccc(OCc2cccc(C(=O)N/N=C/c3cccnc3)c2)cc1
[1]
  activity: 47.6%
[2]
  activity: 45.3%

## Cn1cnc([N+](=O)[O-])c1Sc1nc(N)nc2c1ncn2C1OC(CO)C(O)C1O (centres undefined)
[1]
  activity: 66.8%
[2]
  activity: 75.4%

## CC1(Cc2ccc(OC(F)(F)F)cc2)C(=O)Nc2ccc(S(=O)(=O)NC3CCCCC3)cc21 (centres undefined)
[1]
  activity: 46.4%
[2]
  activity: 31%
[3]
  activity, % sensitization: -0.836%
[4]
  activity, % sensitization: -0.606%
[5]
  activity, % sensitization: 23.3%
[6]
  activity, % sensitization: 28.2%

## C#Cc1ccccc1OCCCN1CCC(C(O)(c2ccccc2)c2ccccc2)CC1
[1]
  activity: 97.2%
[2]
  activity: 94.2%

## CCOc1ccc(-c2cc(C(=O)N3CCC(C)CC3)c3ccccc3n2)cc1
[1]
  activity: 53.4%
[2]
  activity: 47.2%
[3]
  activity, % sensitization: 23.7%
[4]
  activity, % sensitization: 31.6%
[5]
  activity, % sensitization: -3.22%
[6]
  activity, % sensitization: -9.62%

## CCN(CC)CCN1C(=O)/C(=C\c2ccc(Cl)c([N+](=O)[O-])c2)SC1=Nc1ccc(OC)cc1
[1]
  activity: 82.2%
[2]
  activity: 97.3%

## CN(C(=O)COC(=O)c1cnc(Cl)c(Cl)c1)C1CCCCC1
[1]
  activity: 68.5%
[2]
  activity: 47.4%
[3]
  activity, % sensitization: 11.9%
[4]
  activity, % sensitization: 14.2%
[5]
  activity, % sensitization: -5.35%
[6]
  activity, % sensitization: 13.1%

## O=C(Nc1ccc(NC(=O)C2CC2)cn1)c1ccccc1
[1]
  activity: 51.1%
[2]
  activity: 57%

## O=C(Nc1cc(C(F)(F)F)cc(C(F)(F)F)c1)Nc1cnn(-c2ccc([N+](=O)[O-])cc2)c1C(F)(F)F
[1]
  activity: 74.2%
[2]
  activity: 63%

## COc1cccc(NC(=O)c2ccc3c(c2)OCO3)c1
[1]
  activity: 51.7%
[2]
  activity: 30.6%
[3]
  activity, % sensitization: 51%
[4]
  activity, % sensitization: 42.7%
[5]
  activity, % sensitization: 48%
[6]
  activity, % sensitization: 32.2%
